In PubChem BioAssay (NCI):
About 83,000 compounds went through this panel and 20% of them were active in at least one assay; those are over-represented in the sample as a whole.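 Percent growth is the endpoint: 0 to 100 indicates growth inhibition (40 means 60% inhibition), 0 means no net growth, and negative values indicate cell death.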 The source made the active and inactive calls. The calls were made as follows: active = growth percent below 10; inactive = the rest.

Legend:
Test in all cases: NCI-60 one-dose screen, 48 h (100 = growth as untreated, 0 = no growth, -100 = all killed)
Details in all cases: 10 µM unless noted
[1] = system: NCI-H23 lung
[2] = system: NCI-H226 lung
[3] = system: NCI-H322M lung
[4] = system: HOP-62 NSCLC
[5] = system: NCI-H460 lung
[6] = system: HOP-92 NSCLC
[7] = system: NCI-H522 lung
[8] = system: A549/ATCC NSCLC
[9] = system: 786-0 renal
[10] = system: COLO 205 colon
[11] = system: DU-145 prostate
[12] = system: K-562 leukemia
[13] = system: MALME-3M melanoma
[14] = system: MDA-MB-231 breast
[15] = system: RXF 393 renal
[16] = system: SF-268 CNS
[17] = system: SF-295 CNS
[18] = system: SF-539 CNS
[19] = system: UACC-257 melanoma
[20] = system: M14 melanoma

Row | SMILES | growth [1] | growth [2] | growth [3] | growth [4] | growth [5] | growth [6] | growth [7] | growth [8] | growth [9] | growth [10] | growth [11] | growth [12] | growth [13] | growth [14] | growth [15] | growth [16] | growth [17] | growth [18] | growth [19] | growth [20]
1 | CC(=O)O[C@H](C[C@H](C(C)C)N(C)C(=O)[C@@H](NC(=O)[C@H]1CCCCN1C)C(C)C)c1nc(C(=O)NC2CCC(C(=O)O)CC2)cs1 (stereo not given in full) | 64.8% (inactive) | 90.6% (inactive) | 72.4% (inactive) | 47.1% (inactive) | 26.7% (inactive) | 38% (inactive) | -6.59% (active) | 57.8% (inactive) | 46% (inactive) | 32.6% (inactive) | 41.1% (inactive) | 22.8% (inactive) | 61.8% (inactive) | 64.1% (inactive) | 44.1% (inactive) | 48.2% (inactive) | 35.1% (inactive) | 27.5% (inactive) | 50% (inactive) | 41.5% (inactive)
2 | CCOC(=O)[C@@H](C)C[C@H](Cc1ccccc1)NC(=O)c1csc([C@@H](C[C@H](C(C)C)N(C)C(=O)[C@@H](NC(=O)[C@H]2CCCCN2C)C(C)(C)CC)OC(C)=O)n1 | 26.9% (inactive) | -41.7% (active) | 34.4% (inactive) | 18.8% (inactive) | -10.1% (active) | 16% (inactive) | -32.8% (active) | 10.1% (inactive) | 1.55% (active) | -62.6% (active) | 0.285% (active) | 5.03% (active) | 11.9% (inactive) | -1.28% (active) | 23.5% (inactive) | 12.3% (inactive) | -4.66% (active) | -28.4% (active) | 48.1% (inactive) | -26.8% (active)
3 | CC(C)CCC1(CCCl)C(=O)NC(=O)NC1=O | 99.6% (inactive) | 96.6% (inactive) | 101% (inactive) | 106% (inactive) | 101% (inactive) | 91.2% (inactive) | 104% (inactive) | 91% (inactive) | 96.1% (inactive) | 110% (inactive) | 107% (inactive) | 116% (inactive) | 95.3% (inactive) | 101% (inactive) | 98.1% (inactive) | 109% (inactive) | 96.2% (inactive) | 100% (inactive) | 91.1% (inactive) | 96.7% (inactive)
4 | CCCC(=O)O[C@@H]1C[C@H]2C[C@@H](O[C@@H]3O[C@@H](C)[C@@H](O)[C@@H](O)[C@H]3OC)C[C@@H](C[C@@H](C)/C=C/C=C\C[C@@H]3O[C@@H](C[C@@H]3C)[C@@H](O)C[C@H]3C[C@@]1(O)C(=O)O3)O2 | 25.9% (inactive) | 33.3% (inactive) | 88.4% (inactive) | 64.8% (inactive) | 47.3% (inactive) | 91.6% (inactive) | 21% (inactive) | 46.4% (inactive) | 76.6% (inactive) | 39.4% (inactive) | 48.8% (inactive) | 21.2% (inactive) | 64.7% (inactive) | 86.4% (inactive) | 72.1% (inactive) | 80.1% (inactive) | 7.39% (active) | 67.6% (inactive) | 9.61% (active) | 69.8% (inactive)
5 | Clc1ccc(N2COOC3(OOC2)C2CC4CC(C2)CC3C4)cc1 | 22% (inactive) | 95.8% (inactive) | 76.4% (inactive) | 45.9% (inactive) | 61.5% (inactive) | -23.1% (active) | -53.2% (active) | 47.4% (inactive) | -4.34% (active) | 101% (inactive) | 85% (inactive) | 29.9% (inactive) | 26.3% (inactive) | 82.9% (inactive) | 101% (inactive) | 58.1% (inactive) | 70.6% (inactive) | 23.5% (inactive) | 85.8% (inactive) | 65.9% (inactive)
6 | Cn1cc(C=O)c2nccnc21 | 94.9% (inactive) | 120% (inactive) | 123% (inactive) | 113% (inactive) | 104% (inactive) | 82% (inactive) | 78.2% (inactive) | 96.8% (inactive) | 119% (inactive) | 109% (inactive) | 118% (inactive) | 101% (inactive) | 106% (inactive) | 111% (inactive) | 112% (inactive) | 123% (inactive) | 101% (inactive) | 108% (inactive) | 102% (inactive) | 120% (inactive)
7 | CC(=O)O[C@H](C[C@H](C(C)C)N(C)C(=O)[C@@H](NC(=O)[C@H]1CCCCN1C)C(C)C)c1nc(C(=O)N[C@@H](Cc2ccccc2)C[C@H](C)C(=O)O)c(CCOCc2ccccc2)s1 | 24.3% (inactive) | -56.8% (active) | 33.5% (inactive) | 29.6% (inactive) | 5.98% (active) | 5.5% (active) | -47.4% (active) | 13% (inactive) | 7.14% (active) | -42% (active) | -9.34% (active) | 7.14% (active) | 23.3% (inactive) | 9.48% (active) | 18.3% (inactive) | 11.6% (inactive) | -19.8% (active) | -31.5% (active) | 54.5% (inactive) | -29.4% (active)
8 | O=C(CC1(O)C(=O)Nc2ccc(Cl)cc21)c1ccc(C(=O)NCC2CCC3(CC2)OOC2(CCCCC2)OO3)cc1 (stereo not given) | 32.1% (inactive) | 53.3% (inactive) | 77.7% (inactive) | -55.4% (active) | -55.4% (active) | -70.3% (active) | -1.69% (active) | -55.4% (active) | -65.6% (active) | 1.29% (active) | -60.1% (active) | -56.9% (active) | -51.5% (active) | 16.8% (inactive) | 18.5% (inactive) | 32.9% (inactive) | 37.6% (inactive) | -52.5% (active) | 37.8% (inactive) | 52% (inactive)
9 | NC(=O)c1c(Br)n(C2OC(CO)C(O)C2O)c2ncnc(N)c12 (stereo not given) | 9.8% (active) | 54.1% (inactive) | 21.7% (inactive) | 12% (inactive) | 11.8% (inactive) | 3.71% (active) | -18.7% (active) | 12.9% (inactive) | 25.9% (inactive) | -12.9% (active) | 1.13% (active) | 1.67% (active) | 13.2% (inactive) | 50.6% (inactive) | -16.4% (active) | 20.1% (inactive) | 38.9% (inactive) | 13.7% (inactive) | -0.624% (active) | 2.28% (active)
10 | COc1cc(C=Nc2cccc(Br)c2)ccc1N(CCCl)CCCl | 72.7% (inactive) | 75.2% (inactive) | 132% (inactive) | 89% (inactive) | 21.9% (inactive) | 74.8% (inactive) | -81.5% (active) | 64.9% (inactive) | 94.4% (inactive) | 78.5% (inactive) | 87.6% (inactive) | 88.4% (inactive) | 128% (inactive) | 91.2% (inactive) | 2.86% (active) | 80.3% (inactive) | 44.4% (inactive) | 67.9% (inactive) | 96.6% (inactive) | 94% (inactive)
11 | Nc1ccc(Cl)cc1 | 99.3% (inactive) | 92.1% (inactive) | 106% (inactive) | 90.3% (inactive) | 109% (inactive) | 85.5% (inactive) | 89.3% (inactive) | 78.7% (inactive) | 97.7% (inactive) | 95.9% (inactive) | 102% (inactive) | 100% (inactive) | 104% (inactive) | 104% (inactive) | 105% (inactive) | 104% (inactive) | 99.2% (inactive) | 96.6% (inactive) | 86.4% (inactive) | 99.5% (inactive)
12 | OCCNC(Cc1ccccc1)c1ccc2c(c1)OCO2 (stereo not given) | 100% (inactive) | 96.5% (inactive) | 98.4% (inactive) | 77.7% (inactive) | 106% (inactive) | 73.1% (inactive) | 67.5% (inactive) | 90.8% (inactive) | 95.5% (inactive) | 91% (inactive) | 101% (inactive) | 84.1% (inactive) | 90.8% (inactive) | 98.7% (inactive) | 109% (inactive) | 97.9% (inactive) | 90% (inactive) | 104% (inactive) | 90.1% (inactive) | 88.5% (inactive)
13 | N#CCCNc1ccccc1 | 110% (inactive) | 106% (inactive) | 110% (inactive) | 116% (inactive) | 111% (inactive) | 94.9% (inactive) | 92.8% (inactive) | 113% (inactive) | 120% (inactive) | 118% (inactive) | 116% (inactive) | 98.3% (inactive) | 120% (inactive) | 111% (inactive) | 106% (inactive) | 97.7% (inactive) | 101% (inactive) | 98.1% (inactive) | 118% (inactive) | 112% (inactive)
14 | CN[C@@]1(c2ccccc2Cl)CCCC[C@@H]1NCC1CCCO1 (stereo not given in full) | 97.4% (inactive) | 97.8% (inactive) | 94.1% (inactive) | 97.4% (inactive) | 110% (inactive) | 92% (inactive) | 91.3% (inactive) | 98% (inactive) | 97.7% (inactive) | 109% (inactive) | 111% (inactive) | 100% (inactive) | 95.3% (inactive) | 105% (inactive) | 106% (inactive) | 103% (inactive) | 98.2% (inactive) | 97% (inactive) | 96.5% (inactive) | 101% (inactive)
